Shown is part of a subset that was picked to be rich in hits.
Pf Dd2 growth: blocks in vitro growth of P. falciparum Dd2; P. falciparum Dd2 growth, SYBR Green, 72 h; AID 1347417; Potency, µM (top dose mostly 28.9 µM), usual class: inhibitors; 120,000 compounds, 4.3% hits; active = well fitted inhibition curve with a large enough effect; note: nearly all actives have a fitted effect of over 65% in size
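Readout: SYBR Green fluorescence, 485 nm excitation, 535 nm emission, after ~16 h lysis at 37C. Before that, Dd2-infected red cells (2.5% hematocrit) grew 72 h with compound, 29 uM top final concentration.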
Each line names hits and unclear results; the compound was inactive in the other large screens.

CCOC(=O)c1ccc(NC(=O)CC2C(=O)N(c3ccc(C)cc3)C(=O)N2C2CCCCC2)cc1 (stereo not drawn)	none
CC1=C[C@@H](CNC(=O)c2ccccc2)[C@H](C(C)C)C[C@H]1CC(=O)N1CCN(C)CC1	none
CCOC(=O)CCNC(=O)N1CCC(OC2CCN(Cc3ccccc3)CC2)CC1	none
Cn1c(=O)c2c(-c3ccccc3Cl)n(Cc3ccc(Cl)cc3)cc2n(C)c1=O	none
CCCN(CCC)CCNC(=O)CN1C(=O)COc2ccc(S(=O)(=O)N3CCC(C)CC3)cc21	Pf Dd2 growth 4.5µM
O=C(N[C@H]1CCN2C(=O)N(c3ccccc3)C(=O)[C@@H]2C1)c1cccnc1	none
CCc1nc(C)c(C(=O)N2CCN3C(=O)CNC(=O)C3C2)s1 (stereo not drawn)	none
NC(=O)CCC[C@H]1NC[C@@H]2C[C@H]1CN(Cc1ccccc1)C2	none
CCN(C(=O)C(NS(=O)(=O)c1cccc2nsnc12)c1ccccc1)c1ccccc1 (stereo not drawn)	none
COc1cccc(C(CC(=O)NC2CCCCC2)c2c[nH]c3ccccc23)c1OC (stereo not drawn)	none
CCC(C)(C)C1CCc2c(sc(NC(=O)C3c4ccccc4Oc4ccccc43)c2C(N)=O)C1 (stereo not drawn)	none
O=C(Cc1cccnc1)N1CCC(N2C(=O)C(OCC3CC3)C23CCCCC3)CC1 (stereo not drawn)	none
Cc1cn2nc(C(=O)NCCCc3ccccc3)cc2c(N2CCCC2)n1	none
COc1ccc(CC(=O)N2[C@@H]3CC[C@H]2CC(NC(=O)c2ccc(F)cc2)C3)cc1OC (stereo partly drawn)	none
CS(=O)(=O)N1CCN(C2CCNCC2)C(=O)C1	none
COCCN1C(=O)c2ccccc2C(C(=O)NCCc2ccccc2)C12CCCC2 (stereo not drawn)	none
Cc1cc(F)ccc1NC(=O)Cn1nc(N2CCN(c3ccccc3)CC2)ccc1=O	none
Cc1ccc(-c2cc3c(=O)n(CCNC(=O)c4ccc(F)cc4)ccn3n2)c(C)c1	Pf Dd2 growth 2.82µM
CCc1ccc(NC(=O)N2C[C@@H](F)C[C@H]2C(=O)N2CCCCC2)cc1	none
O=C1NCc2ccccc2CC12CCCN2Cc1ccccc1Cl (stereo not drawn)	none
Cc1cccc(-n2ncc(C(=O)N3CCN(Cc4ccccc4)CC3)c2C2CCN(C(=O)OC(C)(C)C)CC2)c1	Pf Dd2 growth 7.9µM
COc1ccc(CN2CCc3nc(C(C)C)nc(-c4ccc(O)cc4)c3CC2)cc1	Pf Dd2 growth 2.2µM
CN1CCCN(C[C@@H]2CN(Cc3cccc(CCN)c3)C[C@@H]2CO)CC1	none
COc1cc2c(cc1OC)C(COc1ccc3c(C)cc(=O)oc3c1)N(C(=O)c1cccc(OC)c1OC)CC2 (stereo not drawn)	Pf Dd2 growth 8.91µM
CN(Cc1cccnc1)c1nc2c(c(=O)[nH]1)CCN(Cc1ccc3[nH]ccc3c1)CC2	none
CN(C)c1ccc(C(=O)N2CCN(S(C)(=O)=O)[C@H](C(=O)N[C@@H](CC3CCCCC3)C(N)=O)C2)cc1	none
COc1cccc(-c2cn3c(n2)sc2cc(C(=O)NC4CCCCC4)ccc23)c1	none
Cc1noc(C)c1-c1cc2cc(CNC3CC3)oc2c(NC2CCN(C)CC2)n1	none
COc1ccccc1N1CCN(c2ccc(-c3nc(-c4ccccc4C)no3)cc2[N+](=O)[O-])CC1	none
COc1cccc(CN2CC[C@H](c3nnc(-c4ccco4)o3)C2)c1	none
CN1CCCC1c1nc(C2CN(C(=O)c3ccco3)C2)no1 (stereo not drawn)	none
CC(C)(C)OC(=O)N1CCC(c2c(C(=O)NCCN3CCOCC3)cnn2-c2cccc(Cl)c2)CC1	Pf Dd2 growth 10µM
COCCOC1CCOC2(CCN(C(=O)c3nn(C)c4ccccc34)CC2)C1 (stereo not drawn)	Pf Dd2 growth 5.62µM
COc1cccc(CN2CC[C@H]3COC(=O)N3c3cc(F)ccc3C2)c1	none
COc1ccc(C(=O)N2C(C(=O)N3CCCC3)COC23CCN(C(=O)Cc2ccccc2)CC3)cc1 (stereo not drawn)	none
COc1ncccc1-c1nc(N2CCOCC2)cc2c1CN(CC(F)(F)F)C2=O	none
Cc1cccc(NC(=O)CSc2nc(-c3ccccc3Cl)nc3c2Cc2c(CO)cnc(C)c2O3)c1C	none
Cc1ccc(CN2CCc3nn(Cc4ccccc4)c(=O)n3CC2)nc1	none
O=C(NCc1ccccc1)c1nc2c(o1)CCN(Cc1ccc(F)c(Cl)c1)CC2	none
CCCCn1cc(S(=O)(=O)c2cc(C)ccc2C)c(=O)c2cc(F)c(N3CCC(C)CC3)cc21	none
Cc1ccc2oc(=O)c3cnn(CC(=O)N4CCN(c5cccc(C(F)(F)F)c5)CC4)c3c2c1	none
Cc1ccc(C(=O)NCc2cccnc2Oc2ccccc2)cn1	none
Cc1noc(C2CC3(CCN(C(=O)c4ocnc4C)CC3)CN2C)n1 (stereo not drawn)	none
COc1ccc(-c2cnc3n[nH]c(-c4sccc4C)c3n2)cc1OC	none
COCCC1(C(=O)O)CCN(c2ccnc3c(C(F)(F)F)cccc23)CC1	none
COc1ccc(NC(=O)C2Cn3cccc3C(=O)N2C)cc1 (stereo not drawn)	none
O=C(NC1CCCN(c2cc(N3CCCC3)ncn2)C1)c1ccsc1 (stereo not drawn)	none
Cc1cccc(CN2C[C@]34C=C[C@H](O3)C(C(=O)N3CCc5ncccc5C3)C4C2=O)c1 (stereo partly drawn)	none
COc1ccc(-c2cc(C[C@H]3CNCC[C@H]3CC(=O)N(C)Cc3ccccc3)no2)cc1	Pf Dd2 growth 10µM
Cc1nc(CCCNC(=O)[C@H]2CNC[C@@H](C(=O)N3CCOCC3)C2)sc1C	none
CCOc1ccccc1NC(=O)c1sc2nc3c(cc2c1N)CN(Cc1ccccc1)CC3	Pf Dd2 growth 10µM
COc1ccc(-c2nc(C3CC(=O)N(c4ccc(F)cc4)C3)no2)cc1F (stereo not drawn)	none
CCN(Cc1nc(C)no1)C(=O)c1cc(COc2cccc(F)c2)[nH]n1	none
N#Cc1ccc(S(=O)(=O)N2CCC(Cc3nc(-c4ccncc4)n[nH]3)C2)cc1 (stereo not drawn)	none
Cc1nc2c(c(-c3ccc(O)cc3)n1)CN(C(=O)c1ccc(F)cc1)CCC2	none
Cc1cc(-c2ccccc2)nc(CN2CC[C@@](O)(C3CCC3)[C@H](C)C2)n1	Pf Dd2 growth 10µM
COCCNc1ccc2nnc(-c3ccc(C)cn3)n2n1	none
Cc1ccc(C)c(NS(=O)(=O)c2ccc3c(c2)n(C)c(=O)n3C)c1	none
Cc1ccc(C(=O)N2CCC3(CC2)NC(=O)c2ccccc2O3)cc1	none
O=C(Nc1ccc2c(N3CCCC3)ncnc2c1)c1cccc(Br)c1	Pf Dd2 growth 0.89µM
CC(C)NC(=O)C[C@@H]1O[C@H](Cn2cc(CN(C)Cc3ccccc3)nn2)[C@@H](O)[C@H]1O	none
CCOc1ccc(NC(=O)c2ccc(F)c(S(=O)(=O)N(CC)Cc3ccccc3)c2)cc1	none
CCc1nc(-c2c3n(c(=O)n(CC(=O)NC4CCCCC4)c2=O)CCCCC3)no1	none
O=C(O)Cc1cc(C2CCN(Cc3cn(-c4ccccc4)nn3)CC2)n[nH]1	none
O=c1c2oc3ccccc3c2n(Cc2cccc(Cl)c2)c(=O)n1Cc1ccc2c(c1)OCO2	Pf Dd2 growth 10µM
COC(=O)c1cc(NC(=O)c2ccc3c(c2)N(Cc2cccc(Cl)c2)C(=O)c2ccccc2S3=O)cc(C(=O)OC)c1 (stereo not drawn)	Pf Dd2 growth 3.2µM
COc1ccc(CN2C(=O)COC[C@H]2C(=O)Nc2ccc(F)c(F)c2)cc1OC	none
COc1cc(-c2cc(C)c3c(OC)ccc(OC)c3n2)cc2c1OCCNC2	Pf Dd2 growth 11µM
CCN(Cc1ccccc1)S(=O)(=O)c1ccc(F)c(C(=O)Nc2cc(C)ccc2OC)c1	none
CC1=C(C(=O)N2CCOC(CCCc3ccccc3)C2)OCCO1 (stereo not drawn)	none
